Bioassay records as filed in PubChem BioAssay.
15-hLO inh – inhibitors of human 15-lipoxygenase (ALOX15). AID 887. 74,000 tested, 1.4% active. Potency, µM (highest dose often 57.1 µM), inactives show at the top dose activity change, negative = inhibition, most hits filed as inhibitors. purified 15hLO-1, xylenol orange hydroperoxide absorbance; also: potency is read from the fitted curve at half-maximal effect; % is scaled to controls: 0 for no effect and ±100 for the full control effect; nearly all actives have a fitted effect of over 55% in size
Target sequence (P16050 whole entry, looked up): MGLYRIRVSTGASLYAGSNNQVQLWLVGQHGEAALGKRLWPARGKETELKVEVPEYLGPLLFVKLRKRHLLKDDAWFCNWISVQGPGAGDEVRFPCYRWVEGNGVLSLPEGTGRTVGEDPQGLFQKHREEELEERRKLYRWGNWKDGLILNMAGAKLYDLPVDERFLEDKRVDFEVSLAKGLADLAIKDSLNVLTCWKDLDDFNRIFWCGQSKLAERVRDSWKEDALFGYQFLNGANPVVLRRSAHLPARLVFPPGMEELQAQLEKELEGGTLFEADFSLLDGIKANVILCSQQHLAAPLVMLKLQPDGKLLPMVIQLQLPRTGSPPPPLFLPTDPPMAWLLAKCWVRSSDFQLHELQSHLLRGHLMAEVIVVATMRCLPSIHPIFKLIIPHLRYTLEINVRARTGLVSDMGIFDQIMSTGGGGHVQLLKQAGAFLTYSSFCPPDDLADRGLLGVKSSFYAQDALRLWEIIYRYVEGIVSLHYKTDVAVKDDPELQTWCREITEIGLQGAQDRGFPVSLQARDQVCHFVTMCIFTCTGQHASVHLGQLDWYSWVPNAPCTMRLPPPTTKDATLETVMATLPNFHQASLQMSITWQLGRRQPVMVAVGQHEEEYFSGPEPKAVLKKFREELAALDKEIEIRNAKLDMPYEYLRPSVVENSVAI
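Purified human 15hLO-1 (40 nM final) in 25 mM Hepes pH 7.5, 0.01% Triton X-100 was preincubated with compound 15 min at room temperature, then reacted 6 min with 50 uM arachidonic acid; hydroperoxide detected by Fe-XO, 573/405 nm absorbance ratio.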
GFP derepression – derepresses silenced GFP locus in mouse C127i cells; 68,000 tested, 0.09% active; mouse C127i GFP locus derepression, cytometry, 30 h; Potency, µM (doses to about 46.1 µM), inactives show top-dose GFP derepression (activation); AID 597; also: % of control where 0% means no effect
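Read-out is the number of GFP-positive cells, scored as fluorescent objects 20 to 120 um wide, reflecting derepression of a silenced CMV-GFP reporter in murine C127i cells after 30 h compound exposure at 37 C.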
DNA Pol III inh – DNA polymerase III holoenzyme inhibition. reconstituted DNA polymerase III holoenzyme replication, biochemical. Potency, µM (titrated, usually from 57.1 µM), for inactives: at the highest dose activity change, negative = inhibition. 71,000 tested, 0.25% active. AID 603; also: potency is read from the fitted curve at half-maximal effect; % is scaled to controls: 0 for no effect and ±100 for the full control effect
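Reconstituted *E. coli* holoenzyme (0.35 nM Pol III, 1 nM beta, 154 nM SSB, 2 nM primase) was preincubated with compound for 15 min at RT. Synthesis on 1.4 nM ssM13Gori ran 35 min, then was stopped with PicoGreen/EDTA and read as dsDNA fluorescence.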
HBB splicing – alters splicing of the hemoglobin beta chain. HBB splicing reporter cell assay, activation; EGFP reporter with mutant IVS2-654 intron; response scale: normalised to 500 nM splice-correcting PNA. Potency, µM (series often up to 46.1 µM), inactives show at the highest dose activation, most hits filed as activators. AID 925. 65,000 tested, 0.06% active; also: potency is read from the fitted curve at half-maximal effect; 0% is about no effect
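HeLa cells stably expressing EGFP interrupted by mutant beta-globin intron 2 (IVS2-654), 500/well in 2% FCS. Treated with compound for 2 days at 37C. Splicing correction scored as total well GFP intensity (488 nm excitation, 500-520 nm emission); 500 nM antisense PNA served as control.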
Tau fil binding – binders of human tau filaments; recombinant tau filaments, thioflavin S fluorescence, 15 h; filaments grown with octadecylsulfate alongside compound; Potency, µM (doses to about 57.1 µM), without a hit: at the highest dose activity change, negative = inhibition; P10636; 71,000 tested, 2% active;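 also: potency is read from the fitted curve at half-maximal effect; % is scaled to controls: 0 for no effect and ±100 for the full control effect; actives lower thioflavin S fluorescence by blocking filaments or displacing dye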
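Read-out: ThS fluorescence, 450 nm excitation/510 nm emission; lower signal marks blocked filament formation or displaced dye. Tau at 1 uM with 30 uM ODS, 10 uM ThS, 5 mM DTT, 100 mM NaCl, 10 mM HEPES pH 7.4; 15 h, 37 C.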
Ub-GFP proteasome – inhibits proteasome, raising ubiquitin-GFP reporter fluorescence; Ubiquitin-GFP reporter cells, proteasome inhibition, GFP fluorescence; response scale: untreated = 0%, 10 µM MG-132 = 100%; Potency, µM (top dose mostly 45.9 µM), for the others: at the top dose activation (GFP accumulation), hits mostly activators; 67,000 tested, under 10 active; active = well fitted activation curve with a large enough effect, not every such curve was filed as active; inconclusive = small, poorly fitted or top-dose-only effect, or another doubt; inactive = no such curve, though single readings can be large or run the other way; also: potency is read from the fitted curve at half-maximal effect
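U2OS cells stably expressing ubiquitin(G76V)-GFP, seeded overnight in 0.5% FBS medium, were exposed to compounds (qHTS, 46 uM to 2.9 nM) for 4 hr at 37 °C. GFP-positive cells were counted by laser cytometry (488 ex/515 em), normalized between basal and 10 uM MG-132.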
* marks the source's active call; other numbers are inactive results; ? = inconclusive; nt = not tested or not shown; [ ] = another dose, or the depositor's remark. Compounds with a hit are over-represented: about 3.2% of the library has one in this group of screens. Unless noted, calls follow the shape of the dose curve; as a rule, active = well fitted curve in the direction sought with a large enough effect; inconclusive = small, poorly fitted or top-dose-only effect, or another doubt; inactive = no such curve, though single readings can be large; an effect the other way counts as inactive or inconclusive.

SMILES	15-hLO inh	GFP derepression	DNA Pol III inh	HBB splicing	Tau fil binding	Ub-GFP proteasome
Cc1ccccc1OCCCCCNCCO	3%	nt	nt	nt	nt	nt
CCS(=O)(=O)Nc1cc(-c2nc3cccnc3s2)ccc1C	-5%	nt	-4%	-1%	1%	16%
CC(=O)OC[C@@H]1O[C@H](C/C=N\O[C@@H](C)c2cn([C@H](CO)Cc3ccccc3)nn2)C=C[C@@H]1OC(C)=O	5%[11.4 µM]	nt	nt	2%[9.22 µM]	nt	nt
CC(=O)C(Sc1nc(N2CCOCC2)nc(N2CCOCC2)n1)C(=O)Nc1ccccc1 (stereo unspecified)	16µM*	0%	-5%	-1%	23%	-6%
COc1ccc(C)cc1N	-21%	nt	-7%	0%	-1%	nt
Cn1c(-c2ccc3c(c2)OCO3)cnc1NCc1cccc(Cl)c1	20µM*	0%	-3%	-4%	7%	1%
CN(C)CCCNC(=O)c1ccc(-c2ccccc2)cc1	-21%	3%	2%	-3%[57.5 µM]	-22%	-2%
Cc1c(C)c(C)c(CC2(C)CSC2)c(CC2(C)CSC2)c1C	3%[11.4 µM]	9%[9.22 µM]	0%[11.4 µM]	1%[9.22 µM]	14%[11.4 µM]	6%[9.17 µM]
COc1c(-c2coc3cc4c(cc3c2=O)CC(O)C(C)(C)O4)ccc2c1C=CC(C)(C)O2 (stereo unspecified)	-12%	nt	nt	nt	nt	nt
O=C(O)[C@@H]1[C@@H](C(=O)NCc2ccccn2)[C@@H]2C=C[C@@H]1O2	10%[11.4 µM]	-1%[9.22 µM]	6%[11.4 µM]	1%[9.22 µM]	3%[11.4 µM]	6%[9.17 µM]
Cc1cccc(NC(=O)Nc2cccc(C#N)c2)n1	-1%	-6%	-2%	-1%	45%	-6%
O=C(O)c1ccc(F)c(S(=O)(=O)Nc2cccc(F)c2)c1	-8%	nt	nt	nt	nt	nt
Cc1c(N/C=C/C(=O)c2cccs2)c(=O)n(-c2ccccc2)n1C	25µM*	0%	-1%	-3%	-16%	0%
CCOC(=O)c1c(NC(=O)CSc2n[nH]c(N)n2)sc(CC)c1C	-10%	0%	-7%	-1%	18%	-16%
Cc1cc(NC(=O)Nc2cccs2)no1	?	-1%	1%	0%	1%	5%
CCCCCCCN	-3%	nt	-2%	0%	-10%	nt
Cc1cc(C)n(-c2nncc(-c3ccccc3)n2)n1	-3%	0%	-5%	-1%[9.22 µM]	16µM*	15%
Cc1nc2c(c(=O)n1CCC1=CCCCC1)c1nc3ccccc3nc1n2/N=C/c1ccco1	-2%	0%	-7%	3%[57.5 µM]	2µM*	-1%
Cc1ccc(/C=N/c2sc3c(c2C#N)CCCCC3)o1	25µM*	-1%	?	1%[57.5 µM]	34%	-3%
CC(=O)C1=C(C)NC(SCC(=O)c2ccccc2)=C(C#N)C1c1ccco1 (stereo unspecified)	?	-6%	-2%	?	99%	0%
CC(=C1C2C=CC1C1C(=O)NC(=O)C21)c1ccccc1 (stereo unspecified)	-13%	?	1%	16µM*	77%	-4%
CCOC(=O)CSc1cc(=O)n(C)c2cc(Cl)ccc12	13µM*	9%	-3%	0%	0%	-13%
COCCOC(=O)C1=C(C)NC(C)=C(C(=O)OC(C)C)C1c1cccc([N+](=O)[O-])c1 (stereo unspecified)	nt	2%[20.6 µM]	nt	nt	nt	nt
COc1ccc(Cn2c(-c3ccco3)nc3oc4cc(OC)ccc4c(=O)c3c2=O)cc1	-1%	2%	-9%	3%	10µM*	3%
Cc1cc(-c2csc(NC(=O)c3cc4ccccc4o3)n2)c(C)n1C	?	0%	-2%	0%[57.5 µM]	10µM*	0%
COCCCNC(=O)C(C#N)c1nc2ccccc2nc1N1CCN(Cc2ccccc2)CC1 (stereo unspecified)	nt	-3%[20.6 µM]	nt	nt	nt	nt
